Experimental findings from PubChem BioAssay (EPA / NIEHS) are described below.

Read-out in test [1]: alkyl and aryl transferase (GSTA2), GSTA2 (gene 2939)
Nature of the test: CLD_GSTA2_6hr: CellzDirect (CLD) Gene Expression Assay for alkyl and aryl transferase (GSTA2) at 6 hours (AID 2283666). The procedure, abridged: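 GSTA2 transcript induction at 6 h, quantified by nuclease protection (qNPA) with chemiluminescent detection, in human liver primary hepatocytes exposed to several compound concentrations with 0.2% DMSO as baseline; phase-contrast morphology annotated apparent cytotoxicity.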

A short description of test [2]: Tanguay_ZF_120hpf_TR_legacy: (Legacy) Oregon State University Tanguay Lab 120 Hour Post-fertilization zebrafish Assay for Touch Response (AID 2283667). The gist of the method: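 Readout is presence or absence of touch response in 120 hpf zebrafish larvae, assessed by brightfield observation after continuous static exposure at 28C. Final vehicle was 0.64% (vol/vol) DMSO.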

Read-out in test [3]: xenobiotic metabolism (CYP1A1), CYP1A1 (gene 1543)
Nature of the test: CLD_CYP1A1_24hr: CellzDirect (CLD) Gene Expression Assay for xenobiotic metabolism (CYP1A1) at 24 hours (AID 2283673).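 Also: CYP1A1 mRNA level by quantitative nuclease protection with chemiluminescence.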 The procedure, abridged: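 Transcript levels were read at 24 h by qNPA chemiluminescence in human liver primary cells. Cells got daily fresh dosing at multiple concentrations (vehicle 0.2% DMSO). Induction fitted upward against DMSO; phase-contrast cytotoxicity annotated.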

A short description of test [4]: CLD_ACTIN_6hr: CellzDirect (CLD) Gene Expression Assay for Baseline Control (Actin) at 6 hours (AID 2283676).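 Also: active means increased actin mRNA relative to DMSO vehicle.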 The procedure, abridged:
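Baseline actin transcript level measured by qNPA (S1 nuclease protection, chemiluminescence) in human hepatocyte cultures 6 h after chemical exposure; 0.2% DMSO vehicle as reference, cytotoxicity noted from morphology.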

Read-out in test [5]: Cytochrome P450 2C19 (Homo sapiens) (UniProt P33261)
As to the kind of experiment: CLD_CYP2C19_6hr: CellzDirect (CLD) Gene Expression Assay for xenobiotic metabolism (CYP2C19) at 6 hours (AID 2283678). The gist of the method: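 CYP2C19 transcript induction was quantified by quantitative nuclease protection assay with chemiluminescent read-out, 6 h after dosing. Cells were primary human hepatocytes from two donor preparations, given fresh dosing solutions daily in 0.2% DMSO vehicle. Activity was relative to DMSO.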

Read-out in test [6]: Cytochrome P450 3A4 (Homo sapiens) (UniProt P08684)
As to the kind of experiment: CLD_CYP3A4_6hr: CellzDirect (CLD) Gene Expression Assay for xenobiotic metabolism (CYP3A4) at 6 hours (AID 2283680). The gist of the method: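 CYP3A4 mRNA induction, 6 h after dosing of cultured primary human hepatocytes from two donors, read by quantitative nuclease protection (qNPA, chemiluminescence). Vehicle 0.2% DMSO as baseline; morphology-based cytotoxicity annotated yes/no.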

Read-out in test [7]: xenobiotic metabolism (CYP1A2), CYP1A2 (gene 1544)
Nature of the test: CLD_CYP1A2_24hr: CellzDirect (CLD) Gene Expression Assay for xenobiotic metabolism (CYP1A2) at 24 hours (AID 2283683). The procedure, abridged:
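CYP1A2 mRNA induction measured by quantitative nuclease protection (chemiluminescent) in human primary hepatocytes 24 h after multi-concentration chemical dosing with daily fresh solutions. DMSO (0.2%) baseline; positive-direction fitting; morphology-based cytotoxicity noted.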

Read-out in test [8]: Broad substrate specificity ATP-binding cassette transporter ABCG2 (Homo sapiens) (UniProt Q9UNQ0)
As to the kind of experiment: CLD_ABCG2_24hr: CellzDirect (CLD) Gene Expression Assay for ABC Transporter (ABCG2) at 24 hours (AID 2283685). The gist of the method:
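ABCG2 mRNA induction, read as gain of chemiluminescent signal over 0.2% DMSO, was measured by quantitative nuclease protection at 24 h. Cultured human liver hepatocytes were given fresh dosing solutions of test chemicals at several concentrations each day.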

Read-out in test [9]: Cytochrome P450 2B6 (Homo sapiens) (UniProt P20813)
Nature of the test: CLD_CYP2B6_24hr: CellzDirect (CLD) Gene Expression Assay for xenobiotic metabolism (CYP2B6) at 24 hours (AID 2283686). The procedure, abridged:
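qNPA chemiluminescent measurement of mRNA at 24 hours in human primary hepatocyte cultures from two donor preparations, with daily fresh dosing and 0.2% DMSO vehicle as baseline. Morphology-based cytotoxicity flagged yes/no.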

Read-out in test [10]: sulfotransferase (SULT2A), SULT2A1 (gene 6822)
Nature of the test: CLD_SULT2A_24hr: CellzDirect (CLD) Gene Expression Assay for sulfotransferase (SULT2A) at 24 hours (AID 2283694). The gist of the method:
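mRNA is measured by qNPA: probe hybridisation, S1 nuclease digestion, chemiluminescence, in lysates from human primary hepatocytes harvested 24 h after daily dosing. Vehicle was 0.2% DMSO. Phase-contrast microscopy flagged cytotoxicity (yes/no).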

Read-out in test [11]: ABC Transporter (ABCB1), ABCB1 (gene 5243)
As to the kind of experiment: CLD_ABCB1_48hr: CellzDirect (CLD) Gene Expression Assay for ABC Transporter (ABCB1) at 48 hours (AID 2283695).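 As to AC50: potency for induction meaning increase of mRNA over DMSO vehicle.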 The gist of the method:
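ABCB1 mRNA was measured by quantitative nuclease protection assay (chemiluminescence) 48 h after dosing. Human hepatocyte cultures from two separate donors received fresh dosing solutions daily for two days, with 0.2% DMSO as vehicle. Positive-direction fit against DMSO.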

Read-out in test [12]: glucuronosyltransferase (UGT1A1), UGT1A1 (gene 54658)
As to the kind of experiment: CLD_UGT1A1_6hr: CellzDirect (CLD) Gene Expression Assay for glucuronosyltransferase (UGT1A1) at 6 hours (AID 2283672). The procedure, abridged:
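UGT1A1 mRNA induction, read by quantitative nuclease protection assay, 6 h after dosing primary human hepatocytes (two donors, 0.2% DMSO vehicle). Gain of signal fitted relative to vehicle.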

Read-out in test [13]: organic anion transporter (SLCO1B1), SLCO1B1 (gene 10599)
As to the kind of experiment: CLD_SLCO1B1_6hr: CellzDirect (CLD) Gene Expression Assay for organic anion transporter (SLCO1B1) at 6 hours (AID 2283668).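 Also: active means mRNA induction above DMSO baseline.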 The procedure, abridged:
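SLCO1B1 mRNA induction measured 6 h after dosing by quantitative nuclease protection with chemiluminescent read-out, in human primary hepatocyte cultures given chemicals at several concentrations (vehicle 0.2% DMSO). Increase over DMSO baseline fitted; morphology-based cytotoxicity annotated yes/no.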

Read-out in test [14]: ABC Transporter (ABCB11), ABCB11 (gene 8647)
As to the kind of experiment: CLD_ABCB11_6hr: CellzDirect (CLD) Gene Expression Assay for ABC Transporter (ABCB11) at 6 hours (AID 2283675).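 Also: hits raise ABCB11 mRNA level so AC50 marks induction.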 The gist of the method:
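Read-out was ABCB11 mRNA gain of signal by quantitative nuclease protection assay, relative to 0.2% DMSO vehicle, 6 h post-dose. Cells were primary human hepatocytes from two donors, treated across multiple concentrations; phase-contrast cytotoxicity noted yes/no.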

Test [15] can be described thus: CCTE_Padilla_ZF_144hpf_TERATOSCORE: (Legacy) CCTE's 144 Hour Post-fertilization zebrafish Assay Teratoscore, Padilla Lab (AID 2283679; active = hit-call score of the fitted dose curve at least 0.9, where 1 is the maximum; inactive = score below 0.9). The procedure, abridged: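 Larvae scored by eye at 144 hpf for death, hatching and malformations after a day in clean Hanks'. Before that, daily-renewed exposure at 80 uM (0.4% DMSO, 26C) from roughly 6-8 hpf through 5 dpf, 4 embryos per chemical.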

Read-out in test [16]: ABC Transporter (ABCB1), ABCB1 (gene 5243)
As to the kind of experiment: CLD_ABCB1_24hr: CellzDirect (CLD) Gene Expression Assay for ABC Transporter (ABCB1) at 24 hours (AID 2283684). The gist of the method: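 ABCB1 mRNA induction versus 0.2% DMSO vehicle was read by qNPA chemiluminescence at 24 h. Cultured human hepatocytes from two donor preparations received daily fresh dosing, and phase-contrast cytotoxicity calls were annotated alongside the data.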

Read-out in test [17]: ABC Transporter (ABCB11), ABCB11 (gene 8647)
Nature of the test: CLD_ABCB11_24hr: CellzDirect (CLD) Gene Expression Assay for ABC Transporter (ABCB11) at 24 hours (AID 2283674; active = hit-call score of the fitted dose curve at least 0.9, where 1 is the maximum; inactive = score below 0.9). The procedure, abridged: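 ABCB11 transcript was quantified by qNPA chemiluminescence in cultured human liver hepatocytes 24 hours after dosing. Fresh dosing solutions were applied on consecutive days, against a 0.2% DMSO vehicle. Cytotoxicity was noted by phase-contrast morphology.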

Read-out in test [18]: Cytochrome P450 (CYP24A1_1), CYP24A1 (gene 1591)
Nature of the test: LTEA_HepaRG_CYP24A1_1: Life Technologies and Expression Analysis (LTEA) Assay for Cytochrome P450 (CYP24A1_1) using HepaRG (AID 2283671; active = hit-call score of the fitted dose curve at least 0.9, where 1 is the maximum; inactive = score below 0.9). The conditions noted are these: mRNA level, 48 h; actives raise or lower the signal. The procedure, abridged:
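Cultures of human HepaRG were treated in duplicate for 48 h (0.5% DMSO vehicle, highest dose 100 uM). CYP24A1 mRNA by qRT-PCR, normalized to ACTB, GAPDH, POLR2A.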

Read-out in test [19]: Cytochrome P450 2C19 (Homo sapiens) (UniProt P33261)
As to the kind of experiment: CLD_CYP2C19_24hr: CellzDirect (CLD) Gene Expression Assay for xenobiotic metabolism (CYP2C19) at 24 hours (AID 2283687).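 Also: activity means mRNA induction above DMSO vehicle baseline.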 The gist of the method:
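CYP2C19 mRNA was quantified by qNPA chemiluminescence after 24 h of daily dosing of cultured human primary hepatocytes from two donors; vehicle was 0.2% DMSO, and increases over DMSO baseline were fitted.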

Read-out in test [20]: organic anion transporter (SLCO1B1), SLCO1B1 (gene 10599)
As to the kind of experiment: CLD_SLCO1B1_24hr: CellzDirect (CLD) Gene Expression Assay for organic anion transporter (SLCO1B1) at 24 hours (AID 2283690). The procedure, abridged:
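SLCO1B1 mRNA induction read at 24 h by quantitative nuclease protection assay (chemiluminescence), analyzed against DMSO baseline. Human hepatocyte cultures from separate donors received fresh dosing solutions daily; vehicle 0.2% DMSO; cytotoxicity flagged by phase-contrast morphology.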

Results filed as inconclusive are left out. Calls of active or inactive are those of the source. The calls were made as follows, unless noted: active = hit-call score of the fitted dose curve at least 0.9, where 1 is the maximum; inconclusive = response in the unintended direction; inactive = score below 0.9.

Chain of Cytochrome P450 2C19 (Homo sapiens) (P33261 whole entry, looked up): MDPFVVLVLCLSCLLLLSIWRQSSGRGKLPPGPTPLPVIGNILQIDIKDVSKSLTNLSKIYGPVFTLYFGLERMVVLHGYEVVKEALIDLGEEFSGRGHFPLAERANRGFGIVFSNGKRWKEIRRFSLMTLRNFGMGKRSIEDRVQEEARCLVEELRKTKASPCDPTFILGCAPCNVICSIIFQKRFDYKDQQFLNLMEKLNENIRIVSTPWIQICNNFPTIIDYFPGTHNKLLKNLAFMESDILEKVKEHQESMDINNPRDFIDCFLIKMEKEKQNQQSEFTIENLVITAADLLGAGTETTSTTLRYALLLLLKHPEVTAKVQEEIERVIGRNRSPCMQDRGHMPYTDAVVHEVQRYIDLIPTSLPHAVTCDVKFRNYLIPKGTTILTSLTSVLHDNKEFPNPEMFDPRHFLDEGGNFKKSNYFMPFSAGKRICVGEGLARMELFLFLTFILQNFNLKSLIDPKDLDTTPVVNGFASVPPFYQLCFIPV
Chain of Broad substrate specificity ATP-binding cassette transporter ABCG2 (Homo sapiens) (Q9UNQ0 whole entry, looked up): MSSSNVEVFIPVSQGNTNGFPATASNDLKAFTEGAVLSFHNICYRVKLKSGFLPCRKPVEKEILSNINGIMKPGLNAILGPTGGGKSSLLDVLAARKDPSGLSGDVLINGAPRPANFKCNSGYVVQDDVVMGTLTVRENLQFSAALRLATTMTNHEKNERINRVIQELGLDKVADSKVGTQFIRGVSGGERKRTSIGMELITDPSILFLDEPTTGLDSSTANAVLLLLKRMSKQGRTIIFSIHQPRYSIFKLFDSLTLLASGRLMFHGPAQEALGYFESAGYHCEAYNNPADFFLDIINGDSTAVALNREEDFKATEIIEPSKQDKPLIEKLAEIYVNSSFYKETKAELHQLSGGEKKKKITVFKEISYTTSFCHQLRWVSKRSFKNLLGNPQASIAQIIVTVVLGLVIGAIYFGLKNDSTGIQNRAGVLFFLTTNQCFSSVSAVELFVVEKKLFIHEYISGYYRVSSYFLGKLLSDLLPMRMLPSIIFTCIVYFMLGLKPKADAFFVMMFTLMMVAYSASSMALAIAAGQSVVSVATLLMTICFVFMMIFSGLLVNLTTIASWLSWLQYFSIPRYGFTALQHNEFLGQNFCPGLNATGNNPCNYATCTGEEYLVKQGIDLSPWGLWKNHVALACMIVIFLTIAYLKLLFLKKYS
Chain of Cytochrome P450 3A4 (Homo sapiens) (P08684 whole entry, looked up): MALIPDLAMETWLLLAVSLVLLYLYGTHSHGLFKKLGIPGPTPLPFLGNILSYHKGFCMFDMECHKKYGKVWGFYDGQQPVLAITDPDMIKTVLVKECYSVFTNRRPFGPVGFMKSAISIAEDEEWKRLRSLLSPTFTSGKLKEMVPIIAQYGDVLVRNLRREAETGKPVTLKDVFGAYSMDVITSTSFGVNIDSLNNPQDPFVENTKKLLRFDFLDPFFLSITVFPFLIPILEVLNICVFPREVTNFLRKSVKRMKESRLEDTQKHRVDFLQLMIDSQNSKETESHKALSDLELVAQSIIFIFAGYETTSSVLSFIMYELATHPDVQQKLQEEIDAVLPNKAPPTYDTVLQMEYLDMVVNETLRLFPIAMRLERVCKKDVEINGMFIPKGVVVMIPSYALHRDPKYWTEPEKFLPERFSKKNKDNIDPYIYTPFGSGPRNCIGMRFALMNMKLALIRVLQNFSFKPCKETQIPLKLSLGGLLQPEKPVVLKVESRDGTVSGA

`O=C(O)C1(C(=O)Nc2ccc(Cl)cc2Cl)CC1`: the result in [1], in [2], in [3], in test [4], in [5] and in [6] was inactive. In addition, the call in test [8], in test [9], in [10] and in [11] was inactive. The AC50 in test [7] is 20 µM (active).
`c1ccc2[nH]c(-c3cscn3)nc2c1`: the molecule was called inactive in test [1], in test [2], in test [12], in test [4], in test [5] and in [9]. Moreover, the AC50 in [3] is 0.226 µM (active); in test [7] it was 0.345 µM (active).
Take `CCCN(CCC)c1c([N+](=O)[O-])cc(C(F)(F)F)c(N)c1[N+](=O)[O-]`: the molecule was classed as inactive in test [1], in [2], in test [13], in test [12], in [14] and in test [4]. For the same molecule, the result in test [15], in test [6], in [16], in [8], in [10] and in test [11] was inactive. The AC50 in test [3] was 3.83 µM (active); in test [7] it was 2.34 µM (active); in [9], 4.48 µM (active).
As for `CCOC(=O)C(C)Oc1ccc(Oc2cnc3cc(Cl)ccc3n2)cc1` (stereo unspecified), the outcome in test [1], in test [2], in test [12], in test [17], in [4] and in test [6] was inactive. Also, the molecule was classed as inactive in test [7], in [16], in [9], in test [10] and in test [11].
For `CN(C)C(=O)Nc1ccc(Cl)c(Cl)c1`, the result in [1], in test [2], in test [18], in [12], in [14] and in test [15] was inactive. In addition, the molecule was called inactive in [6] and in [10]. The AC50 is 4.24 µM (active) in test [3], 4.42 µM (active) in [7] and 2.49 µM (active) in test [9].
Turning to `CCSC(=O)N(CC(C)C)CC(C)C`, the result in test [1], in [2], in [13], in test [12], in [14] and in test [4] was inactive. Besides, the molecule was called inactive in test [15], in test [7], in test [16], in test [8], in test [9] and in test [19]. Further, the result in test [20] and in test [11] was inactive.
For the molecule `S=C([S-])NCCNC(=S)[S-].[Mn+2]`, the molecule was called inactive in test [1], in test [2], in test [13], in test [18], in test [3] and in test [14]. Further, the molecule was classed as inactive in test [4], in test [7], in test [16] and in test [8]. Also, in test [11], the AC50 is 1.9 µM (active).

The AC50 is the concentration at which the activity in the assay is half-maximal.
